Only some compounds are listed: those with a hit (about 14% of all), similar ones and a draw of the others.
HSD17B inh: qHTS Assay for Inhibitors of HSD17B4, hydroxysteroid (17-beta) dehydrogenase 4; 3-hydroxyacyl-CoA dehydrogenase type-2 (Homo sapiens), Q99714; recombinant HSD17B10, NADH fluorescence kinetic; Potency, µM (doses to about 57.1 µM), usual class: inhibitors; hit rate 7.6% among 75,000; AID 893, 2007;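 further: the protocol describes HADH2 (HSD17B10) and not the HSD17B4 of the title; nearly all actives have a fitted effect of over 70% in size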
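Activity followed as NADH fluorescence increase (ex 360, em 450 nm) every 30 seconds for 4 min, using final 90 uM beta-hydroxybutyryl CoA and 1 mM NAD+. Recombinant His-tagged enzyme, 20 nM, pH 9.0 Tris buffer, 15 min compound preincubation.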
CRE-bla Fsk: Cell signaling CRE-BLA (Fsk stim). CHO CRE-bla reporter (cAMP response element driving beta-lactamase), forskolin EC10, beta-lactamase ratio. Potency, µM (top dose mostly 38.2 µM), hits mostly activators. hit rate 2.5% among 71,000. AID 662, 2007; active means well fitted activation curve with a large enough effect in the signal ratio, with a control signal flat, not every such curve was filed as active; inconclusive means small, poorly fitted or top-dose-only effect, or effect the other way, or a change in a side signal; the % refers to the signal ratio
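Modulation of forskolin-driven signalling is measured in CHO cells carrying a CRE-controlled beta-lactamase reporter. Cells are stimulated with EC10 NKH 477 in the presence of titrated compound for 3 h at 37 °C, then loaded with CCF4 for 2 h at room temperature.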
4MU fluor: qHTS Assay for Spectroscopic Profiling in 4-MU Spectral Region; hit rate 11% among 59,000; compound autofluorescence, 340/450 nm, 4-MU equivalents; active compounds read high; max dye-equivalent concentration, M; AID 589, 2007; in the data active means max dye-equivalent concentration above about 10 nM; inconclusive means mostly about 1.1 nM to 9.6 nM
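Intrinsic fluorescence at 340/450 nm (ex/em) was read after 15 min at room temperature in pH 8.0, 100 mM Tris. Each compound concentration expressed as 4-MU-equivalent concentration from a six-point 4-MU standard series on each plate.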
HADH2 inh: qHTS Assay for Inhibitors of HADH2 (Hydroxyacyl-Coenzyme A Dehydrogenase, Type II); Potency, µM (highest dose often 57.1 µM), usual class: inhibitors; 3-hydroxyacyl-CoA dehydrogenase type-2 (Homo sapiens), Q99714; AID 886, 2007; recombinant HADH2, NADH fluorescence, beta-hydroxybutyryl-CoA; hit rate 3.4% among 73,000; further: nearly all actives have a fitted effect of over 60% in size
Target sequence (Q99714 whole entry, looked up, one chain of several): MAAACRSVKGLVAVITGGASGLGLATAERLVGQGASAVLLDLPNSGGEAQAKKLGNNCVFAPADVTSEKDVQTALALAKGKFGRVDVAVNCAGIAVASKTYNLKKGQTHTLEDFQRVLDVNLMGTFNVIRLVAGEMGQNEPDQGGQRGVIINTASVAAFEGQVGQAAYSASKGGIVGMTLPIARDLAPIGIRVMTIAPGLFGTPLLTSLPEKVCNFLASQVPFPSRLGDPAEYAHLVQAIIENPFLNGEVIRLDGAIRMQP
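Read-out: 360 nm excitation, 450 nm emission, kinetic over 4 min. Conditions: His-tagged human HADH2 20 nM, pH 9.0 Tris with Tween-20, 1 mM NAD+, 90 uM beta-hydroxybutyryl-CoA.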
A350 fluor: qHTS Assay for Spectroscopic Profiling in A350 Spectral Region; Compound autofluorescence, 340/450 nm, Alexa 350 dye-equivalents; active compounds read high; max dye-equivalent concentration, M; hit rate 11% among 59,000; in the data active means max dye-equivalent concentration above about 10 nM; inconclusive means mostly about 1.1 nM to 9.6 nM
AID923: qHTS Assay for Allosteric/Competitive Inhibitors of Caspase-1: Spectroscopic Profiling in AFC Spectral Region; compound fluorescence, AFC spectral region (405/520 nm); Potency, µM (highest dose often 57.5 µM), most hits filed as activators; hit rate 1.1% among 75,000; AID 923, 2007
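Titrations up to 57 uM read every 20 sec for 3 min (405/520 nm) with 50 nM caspase 1 and 5 uM Ac-WEHD-AFC, pH 7.5 HEPES buffer. Fluorescence-vs-time intercept gave baseline, scaled against on-plate AFC standard.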
A number is an active result; - = inactive; ? = inconclusive; . = not tested or not shown; [ ] = dose if it differs, or a comment. Unless noted, the call rests on the fitted dose curve; in most records, active means well fitted curve in the direction sought with a large enough effect; inconclusive means small, poorly fitted or top-dose-only effect, or another doubt; inactive means no such curve, though single readings can be large; an effect the other way counts as inactive or inconclusive.

SMILES	HSD17B inh	CRE-bla Fsk	4MU fluor	HADH2 inh	A350 fluor	AID923
CN1CCc2c(cc(O)c(O)c2Cl)[C@H](c2cccc(Cl)c2)C1	25µM	-	-	1µM	-	-
CN(C)CCCNc1oc(-c2ccc(Cl)cc2)nc1C#N	31.6µM	?	9.22e-08M	?	1.2e-07M	-
O=C(Nc1ccccc1)N1CC[C@@]2(CCCN(C(=O)c3ccco3)C2)C1	-	-	-	-	-	-
COC(=O)COc1ccc(Oc2nc(SC)nc(N(C)C)n2)nn1	.	.	-	.	-	.
Nc1nc(N2C(=O)C3CC=CCC3C2=O)nn1-c1ccccc1 (stereo unspecified)	-	-	5.57e-08M	-	7.26e-08M	-
COc1nc(Nc2ccc(C(C)=O)cc2)nc(OC)n1	-	.	.	-	.	-
CC1CCN(CC(=O)N2c3ccccc3CCc3ccccc32)CC1	-	-	.	-	.	-
O=C(O)[C@H]1CCCC[C@@H]1c1c2ccc(=O)c(O)c-2oc2c(O)c(O)ccc12	2µM	-[7.6 µM]	-	1µM	-	-[11.5 µM]
Cc1cc(C)n2cc(CSc3nnc(-c4ccccc4)o3)nc2n1	32µM	13µM	?	-	?	-
CN[C@@H](CC(C)C)C(=O)N[C@@H]1C(=O)N[C@H](CC(N)=O)C(=O)N[C@@H]2C(=O)N[C@H]3C(=O)N[C@H](C(=O)N[C@H](C(=O)O)c4cc(O)cc(O)c4-c4cc3ccc4O)[C@H](O)c3ccc(c(Cl)c3)Oc3cc2cc(c3O[C@H]2O[C@@H](CO)[C@@H](O)[C@@H](O)[C@@H]2O[C@@H]2C[C@](C)(N)[C@H](O)[C@H](C)O2)Oc2ccc(cc2Cl)[C@@H]1O	-	-	-	-	-	-
Cc1ccc(-c2nnn(CC(=O)NCC3COCCO3)n2)o1 (stereo unspecified)	-	?	1.81e-08M	-	2.98e-08M	-
COc1ccc(C2(O)CCN(CCCCOc3ccccc3)CC2)cc1	-	-	-	-	-	-
Cc1cc(NC(=O)c2ccc3c(c2)C(=O)N(C2CCCCC2)C3=O)no1	-	-	.	-	.	-
Cc1cc(C)nc(N(C#N)Cc2ccc(Br)cc2)n1	-	-	-	-	-	-
CC1=CC(c2ccccc2)n2nc(N3C(=O)C4CC=CCC4C3=O)nc2N1 (stereo unspecified)	.	.	1.23e-07M	.	1.38e-07M	.
CCCc1cc(=O)oc2c(CN3CCCC3)c(O)ccc12	.	.	1.5e-05M	.	1.7e-05M	.
NC(=O)c1sc2nccc(Nc3ccccc3)c2c1N	25.1µM	?	1.36e-08M	?	1.51e-08M	-
CC(C)Cn1c(SCC#N)nc2ccccc2c1=O	-	?	-	-	-	-
CC(=O)N(CCO)Cc1cc2cc(C)cc(C)c2[nH]c1=O	?	?	1.8e-08M	-	2.6e-08M	-
CC(C)C[C@@H](CC(=O)N[C@H](CC(=O)N[C@@H]1CCNC[C@H]1C(=O)N[C@H](CC(=O)N[C@@H](CCC(=O)O)CC(=O)O)Cc1c[nH]c2ccccc12)C(C)C)NC(=O)[C@@H]1CCCC[C@H]1N	.	-	.	-	.	.
Cc1cnc(-c2nnc(N(C)C(=O)C3CCCO3)s2)cn1 (stereo unspecified)	25.1µM	-	?	20µM	?	-
COc1cc(OC)c2ccc(=O)oc2c1	25.1µM	.	.	.	.	-
O=C(C1COc2ccccc2O1)N1CCc2ccccc21 (stereo unspecified)	?	?	2e-08M	-	2.7e-08M	-
N#Cc1cccc(NC(=O)N2CCCC3(CCN(C(=O)c4cc(C(F)(F)F)cc(C(F)(F)F)c4)CC3)C2)c1	-	-	-	-	-	-
Cc1cc2oc(=O)cc(C)c2c(=O)o1	-	-	?	-	?	-
SMILES	HSD17B inh	CRE-bla Fsk	4MU fluor	HADH2 inh	A350 fluor	AID923
COc1cc(OC)cc(C(=O)N(Cc2cc3cc(C)ccc3[nH]c2=O)C(C)C)c1	?	-	?	-	?	-
Cc1ccc2cc(CN(CCN3CCOCC3)Cc3nnnn3Cc3ccco3)c(=O)[nH]c2c1C	?	-	-	-	-	-
Cn1c(=O)c2[nH]c(CCNC(=O)c3ccccc3)nc2n(C)c1=O	-[11.4 µM]	-[7.6 µM]	?	-[11.4 µM]	?	-[11.5 µM]
Cc1ccc(N=Cc2nc(-c3ccco3)oc2O)cc1	-	-	?	-	1e-08M	-
Cc1cc(C2C(C#N)=C(N)SC(N)=C2C#N)c(C)s1	-	?	-	?	-	-
Cc1c(C(=O)NC2CCCCC2)sc2nc3ccc(N)cc3n12	-	.	.	-	.	-
COc1ccc2nc3oc(C(=O)N4CCCCC4)cc3cc2c1	25µM	?	3.2e-07M	?	3e-07M	-
COc1nccc(Nc2ccccc2)c1C#N	-	?	1.71e-08M	-	1.97e-08M	-
COc1ccccc1-c1nc(N2CCOCC2)c2ccccc2n1	-	-	-	-	-	-
Cc1cccn2c(=O)c3cc(C(=O)N4CCc5ccccc5C4)n(C)c3nc12	3.2µM	?	4.1e-07M	?	5.4e-07M	-
CCOC(=O)c1ccc(NC(=O)Cn2nnc(-c3ccccc3)n2)cc1	-	-	-	-	-	-
COc1cc(C)c(C#N)c(OC)n1	-	-	-	-	-	-
COc1nc(NCC(C)C)nc(Oc2ccc(=O)n(-c3ccccc3)n2)n1	-	12.6µM	.	-	.	-
CCOC(=O)c1c(NC(=O)c2ccc(S(=O)(=O)N3CCOCC3)cc2)sc2c1CCN(C)C2	-	16µM	1.4e-08M	-	2.5e-08M	-
O=c1cc[nH]c(=S)[nH]1	-	.	.	.	.	-
Cc1cc(C)c2[nH]c(=O)c(CN(CC3CCCO3)C(=O)C3CCCO3)cc2c1 (stereo unspecified)	?	-	1.4e-08M	-	1.4e-08M	-
CN1/C(=C\C(=O)COC(=O)Cn2nnc(-c3ccccc3)n2)C(C)(C)c2ccccc21	-	?	2.97e-08M	-	3.46e-08M	-
CCOC(=O)Nc1nc(C)c(C(=O)N(C)C)s1	-	-	-	-	-	-
Cc1cc(C(=O)OCC(=O)N2CCN(C(=O)c3ccco3)CC2)c(C)n1-c1ccc(F)cc1	-	-	-	-	-	-
CNC1=C(Br)C(=O)c2ccncc2C1=O	-	?	.	-	.	-
Cc1cccn2c(=O)c3cc(C(=O)N4CCCc5ccccc54)n(C)c3nc12	-	?	3.8e-08M	-	3.7e-08M	-
O[C@H](CCCN1CCN(c2ncc(F)cn2)CC1)c1ccc(F)cc1	-	?	.	-	.	-
CN(C(=O)c1ccc(NC(=O)c2cnccn2)cc1)C1CCCCC1	-	-	1.4e-06M	-	9.2e-07M	-
